# Measurements: PubChem BioAssay (NCATS)
# Inconclusive results are not listed. Calls of active or inactive are those of the source. The call rests on the fitted dose curve; in most records, active means well fitted inhibition curve with a large enough effect; inconclusive means small, poorly fitted or top-dose-only effect; inactive means flat fitted curve, though single readings scatter.
# Biological target: Phospholipid hydroperoxide glutathione peroxidase GPX4 (Homo sapiens) (UniProt P36969)
# Test: Primary qHTS Assay for Inhibitors of Recombinant Selenoprotein Glutathione Peroxidase 4 (GPX4) (AID 1845192); further: nearly all actives have a fitted effect of over 65% in size
# Settings: recombinant GPX4, GR-coupled NADPH fluorescence, 15 min; series mostly up to 50 µM; activity change, negative = inhibition: at the top concentration
# Text: Assay Provider: Elias S.J. Arner MD PhD.
# Department of Medical Biochemistry and Biophysics
# Karolinska Institutet, Solna, Stockholm, Sweden
# Selenoprotein glutathione peroxidases (GPX), like the ubiquitously expressed GPX1 and the ferroptosis modulator GPX4, enact their antioxidant activities by reducing hydroperoxides using glutathione. […] GPX1 and GPX4 inhibitors have thus shown promise as anti-cancer agents. Existing inhibitors are often promiscuous, or modulate GPX activity only indirectly, so novel direct inhibitors identified through screening against GPX1 and GPX4 could be valuable. Here, we developed optimized glutathione reductase (GR)-coupled GPX assays for the biochemical high-throughput screen (HTS) of almost 12,000 compounds with known mechanisms of action. Initial hits were triaged using a GR counter-screen, assessed for isoform specificity using a separate GPX2 assay, and were assessed for general selenocysteine-targeting activity using a thioredoxin reductase (TXNRD1) assay. With this suite of assays, we identified novel GPX1/GPX2- and GPX4-specific inhibitors and can here present a validated pipeline for future discovery research for selenoprotein-targeting agents.
# SEQUENCE No. (e.g., 1, 2, 3, etc.); […] (e.g., Cells, Incubation, Reagent, etc.); VALUE; DESCRIPTION.
# 1; Reagent 1; 3 uL; 333.33 nM GPx4 enzyme or no enzyme control in 1536-well, black, solid Greiner assay plate.
# 2; Compound; 25 nL; Kalypsis pin tool (Wako USA) equipped with a 1536-well pin head.
# 3; Incubation; 30 min; room temperature.
# 4; Reagent 2; 1 uL; 500 nM GR, 5 mM GSH, 2.5 mM NADPH solution
# 5; Reagent 3; 1 uL; 2.5 mM CHP in 50% EtOH.
# 6; Detection; Fluorescence; ViewLux microplate reader, excitation 340 nm and emission 450 nm.
# 7; Incubation; 15 min; room temperature.
# 8; Detection; Fluorescence; ViewLux microplate reader, excitation 340 nm and emission 450 nm.
# NOTES (numbers refer to Sequence numbers above)
# 1. 3 µL of 333.33 nM GPX4 and 0.016% BSA in assay buffer (50 mM Tris-HCl, 2 mM EDTA (pH 7.5), 150 mM NaCl) was added to columns 3-48 of 1536-well plates using a BioRAPTR Flying Reagent Dispenser (Let's Go Robotics (LGR), Carlsbad, CA). A no-enzyme control (0.01% BSA in TES assay buffer) was added to columns 1-2.
# 2. 25 nL, library and DMSO controls were added to each well with a pin tool (Kalypsys).
# 3. The assay plates were incubated for 30 minutes at room temperature.
# 4. 1 µL of master mix (500 nM glutathione reductase (GR), 5 mM reduced glutathione (GSH), 2.5 mM NADPH in assay buffer) was added.
# 5. 1 µL of cumene hydroperoxide (CHP) ([2.5 mM] in 50% EtOH) was then added within 5 minutes to initiate the reaction. Final concentrations were: 200 nM GPX4, 1 mM GSH, 0.5 mM CHP, 0.5 mM NADPH, 100 nM GR, 0.01% BSA.
# 6. Initial fluorescence readout (t=0) at 340/450 nm was measured using a ViewLux multimodal detector (PerkinElmer, Waltham, MA).
# 8. Endpoint fluorescence readout (t=15) at 340/450 nm was measured 15 min after room temperature incubation.
# On the % scale 0 is the no-effect control and ±100 the full control effect; potency means the concentration at half of the fitted maximal effect.
# Chain of Phospholipid hydroperoxide glutathione peroxidase GPX4 (Homo sapiens) (P36969 whole entry, looked up): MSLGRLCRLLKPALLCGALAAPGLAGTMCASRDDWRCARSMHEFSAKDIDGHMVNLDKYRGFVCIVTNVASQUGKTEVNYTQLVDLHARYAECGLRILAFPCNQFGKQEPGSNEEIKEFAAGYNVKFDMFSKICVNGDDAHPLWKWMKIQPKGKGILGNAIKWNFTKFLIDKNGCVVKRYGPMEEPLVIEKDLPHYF
SMILES,"activity change, negative = inhibition",outcome,Potency
CO[C@H]1O[C@@H]2O[C@@]3(C)CC[C@H]4[C@H](C)CC[C@@H]([C@@H]1C)[C@@]24OO3,-12.4% (inactive),–,–
CC(C)CCC[C@@H](C)[C@H]1CC[C@H]2[C@@H]3CC=C4C[C@@H](O)CC[C@]4(C)[C@@H]3CC[C@]12C,3.53% [at 27.8 µM] (inactive),–,–
NCCCC(N)C(=O)O (stereo not given),-8.21% [at 27.8 µM] (inactive),–,–
O=C1CCC(C(=O)O)N1 (stereo not given),–,inactive,–
COc1ccc(CNc2nc(N3CCC[C@H]3CO)ncc2C(=O)NCc2ncccn2)cc1Cl,–,inactive,–
CCC(CN)CC(C)CNCC(O)CNCC(CC)CC(CC)CN (stereo not given),–,inactive,–
CONC(=O)c1ccccc1Nc1cc(Nc2cc(C)nn2C(C)C)ncc1Cl,–,inactive,–
Cc1cc2nc3c(=O)[nH]c(=O)nc-3n(C[C@@H](O)[C@@H](O)[C@@H](O)COP(=O)(O)O)c2cc1C,–,–,2.55 µM (active)
CNC(=O)c1ccccc1Nc1nc(Nc2ccc3c(c2OC)CCC[C@H](N2CCN(CCO)CC2)C3)ncc1Cl,–,inactive,–
CCCCCCCCCCCCCCCC(=O)OC1C(SC)OC(C(NC(=O)C2CC(CCC)CN2C)C(C)Cl)C(O)C1O (stereo not given),–,inactive,–
CC(C)(C)NCC(O)COc1ccccc1C#N (stereo not given),-10.2% (inactive),–,–
CC(=O)O[C@]1(C(C)=O)CC[C@H]2[C@@H]3C=C(C)C4=CC(=O)CC[C@@H]4[C@H]3CC[C@@]21C,-19.3% (inactive),–,–
CCC[C@@H]1C[C@@H](C(=O)N[C@@H](C2O[C@H](SC)[C@H](O)[C@@H](O)[C@H]2O)[C@H](C)Cl)N(C)C1 (stereo not given in full),-23.3% (inactive),–,–
O=C1CCC[C@@H]2[C@@H]3CCC[N@+]4([O-])CCC[C@H](CN12)[C@H]34,–,inactive,–
CCCCCCCCCCCCCCCC(=O)OCC(O)C1OC(=O)C(O)=C1O (stereo not given),–,–,7.08 µM (active)
CC(C)OC(=O)CCC/C=C\C[C@@H]1[C@@H](CC[C@@H](O)CCc2ccccc2)[C@H](O)C[C@@H]1O,4.91% [at 9.73 µM] (inactive),–,–
CCCCCCCCCCCCCCCC(=O)OCC(=O)[C@@]1(O)[C@H](C)C[C@H]2[C@@H]3CCC4=CC(=O)C=C[C@]4(C)[C@@]3(F)[C@@H](O)C[C@@]21C,-22.8% (inactive),–,–
CCCCC[C@@H](O)CC[C@H]1[C@@H]2Cc3cccc(OCC(=O)O)c3C[C@@H]2C[C@@H]1O,–,inactive,–
O=NCc1ccc([N+](=O)[O-])o1,-23.9% (inactive),–,–
COc1ccc2c(O[C@H]3CC4C(=O)N(C)CCCC/C=C\[C@@H]5C[C@@]5(C(=O)NS(=O)(=O)C5CC5)NC(=O)[C@@H]4C3)cc(-c3nc(C(C)C)cs3)nc2c1C (stereo not given in full),–,–,2 µM (active)

SMILES,"activity change, negative = inhibition",outcome,Potency
CC(C)NC(=O)C1CCC(n2c(NC(=O)c3ccc(F)cc3)nc3ccc(CN4CCC(C(C)(C)O)CC4)cc32)CC1 (stereo not given),-1.29% [at 27.8 µM] (inactive),–,–
C#C[C@]1(O)CC[C@H]2[C@@H]3CCC4=CC(=O)CC[C@@H]4[C@H]3C(=C)C[C@@]21CC,–,inactive,–
CC(C)(C)NC(=O)[C@@H]1C[C@@H]2CCCC[C@H]2CN1C[C@@H](O)[C@H](Cc1ccccc1)NC(=O)[C@H](CC(N)=O)NC(=O)c1ccc2ccccc2n1,-31.7% (inactive),–,–
CC1CCC(C(C)C)C(OC(=O)c2ccccc2O)C1 (stereo not given),3.72% (inactive),–,–
CC(C)=C/C(C)=N\Nc1nncc2ccccc12,-5.38% (inactive),–,–
Cc1cc(CC(C)C[Si](C)(O[Si](C)(C)C)O[Si](C)(C)C)c(O)c(-n2nc3ccccc3n2)c1 (stereo not given),–,inactive [at 15.3 µM],–
O=C(O[C@H]1C[N+]2(CCCOc3ccccc3)CCC1CC2)C(O)(c1cccs1)c1cccs1,–,inactive,–
CCCN1C[C@@H](NS(=O)(=O)N(CC)CC)C[C@@H]2Cc3c(O)cccc3C[C@H]21,–,inactive,–
C[N+](C)(C)C1CCC(CC2CCC([N+](C)(C)C)CC2)CC1 (stereo not given),–,inactive,–
CCCC[C@H](C)C[C@H](O)/C=C/[C@H]1[C@H](O)CC(=O)[C@@H]1CCCC/C=C/C(=O)O,–,inactive,–
CC(C)(C)NC(=O)N[C@H](C(=O)N1C[C@H]2[C@@H]([C@H]1C(=O)NC(CC1CCC1)C(=O)C(N)=O)C2(C)C)C(C)(C)C (stereo not given in full),4.62% (inactive),–,–
CCC(CC)[C@H](NC(C)=O)[C@@H]1[C@H](O)[C@@H](C(=O)O)C[C@H]1N=C(N)N,-9.13% [at 0.409 µM] (inactive),–,–
CC(=O)OCC1=C(C(=O)O)N2C(=O)[C@@H](NC(=O)[C@H](N)c3ccccc3)[C@H]2SC1,–,–,15.8 µM (active)
Cc1cc(/C=C/C#N)cc(C)c1Nc1ccnc(Nc2ccc(C#N)cc2)n1,-7.4% (inactive),–,–
CC(C)(C)NCC(O)COc1ccccc1C1CCCC1 (stereo not given),-11.4% (inactive),–,–
CCCCCCCCCCCCOC(=O)CS(=O)(=O)O,–,–,14.1 µM (active)
Cc1c(OCC(F)(F)F)ccnc1C[S@@](=O)c1nc2ccccc2[nH]1,–,–,10 µM (active)
Cn1c(=O)cc(N2CCC[C@@H](N)C2)n(Cc2ccccc2C#N)c1=O,–,inactive,–
Cc1cccc(O)c1,–,inactive,–
C[C@H]1[C@H](OC(=O)CCC(=O)O)O[C@@H]2O[C@@]3(C)CC[C@H]4[C@H](C)CC[C@@H]1[C@@]24OO3,-21.7% (inactive),–,–
